# According to PubChem BioAssay (NCI):
# Compounds without any hit were thinned out: in the full panel of roughly 83,000, 20% have a hit.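 Growth was measured after 48 h exposure to one concentration of compound in 96-well plates. Values under 10 count as active.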 Unmarked numbers belong to inactive results. Calls of active or inactive are those of the source.
# Experiments:
# Assay in all cases: NCI-60 one-dose screen, 48 h (100 = growth as untreated, 0 = no growth, -100 = all killed)
# Settings in all cases: 10 µM unless noted
# SK-MEL-2 melanoma = tested on: SK-MEL-2 melanoma
# EKVX NSCLC = tested on: EKVX NSCLC
# SN12C renal = tested on: SN12C renal
# UO-31 renal = tested on: UO-31 renal
# TK-10 renal = tested on: TK-10 renal
# ACHN renal = tested on: ACHN renal
# CAKI-1 renal = tested on: CAKI-1 renal
# A498 renal = tested on: A498 renal
# CCRF-CEM leukemia = tested on: CCRF-CEM leukemia
# MOLT-4 leukemia = tested on: MOLT-4 leukemia
# RPMI-8226 leukemia = tested on: RPMI-8226 leukemia
# OVCAR-8 ovarian = tested on: OVCAR-8 ovarian
# OVCAR-5 ovarian = tested on: OVCAR-5 ovarian
# OVCAR-4 ovarian = tested on: OVCAR-4 ovarian
# SK-OV-3 ovarian = tested on: SK-OV-3 ovarian
# IGROV1 ovarian = tested on: IGROV1 ovarian
# OVCAR-3 ovarian = tested on: OVCAR-3 ovarian
# HS 578T breast = tested on: HS 578T breast
# NCI/ADR-RES ovarian = tested on: NCI/ADR-RES ovarian
Compound,growth (SK-MEL-2 melanoma),growth (EKVX NSCLC),growth (SN12C renal),growth (UO-31 renal),growth (TK-10 renal),growth (ACHN renal),growth (CAKI-1 renal),growth (A498 renal),growth (CCRF-CEM leukemia) [%],growth (MOLT-4 leukemia) [%],growth (RPMI-8226 leukemia),growth (OVCAR-8 ovarian),growth (OVCAR-5 ovarian),growth (OVCAR-4 ovarian),growth (SK-OV-3 ovarian),growth (IGROV1 ovarian) [%],growth (OVCAR-3 ovarian),growth (HS 578T breast),growth (NCI/ADR-RES ovarian)
COCOc1cc2c(=O)c(C)c(C(=O)N[C@@H](Cc3ccccc3)C(O)C(=O)NCc3ccccc3)oc2cc1OC (stereo not given in full),-2.79% (active),78.4%,42.7%,81.5%,88.8%,83.7%,50.5%,-6.29% (active),96.1,87.8,67.3%,2.29% (active),92.5%,28.2%,22.8%,57.6,65.4%,9.01% (active),88%
COc1cc2c(c(OC)c1OC)C(=O)CC(c1cccc(NC(=O)c3cccc([N+](=O)[O-])c3)c1)O2 (stereo not given),-10.4% (active),60.6%,29.2%,16.1%,71.7%,30.1%,22.1%,91.2%,11.5,13.9,8.29% (active),10.2%,79.3%,27.1%,64.2%,27,19.4%,25.1%,14.5%
COc1ccc(NC(=O)Cn2c(/C=C/c3cccc([N+](=O)[O-])c3)nc3ccccc3c2=O)cc1,106%,87.8%,76.1%,22.9%,72.7%,20.3%,49.9%,92.8%,92.3,–,124%,43.3%,118%,44.7%,42%,104,50.7%,66.8%,70.8%
COc1cc2c(c(OC)c1OC)C(=O)CC(c1cccc(NC(=O)c3cccc(NC(=O)[C@H](C)NC(=O)OC(C)(C)C)c3)c1)O2 (stereo not given in full),50.9%,93.3%,59.9%,44.1%,101%,41.5%,42.2%,104%,31.2,36.5,36.5%,28.2%,123%,51.8%,91.9%,65.3,52.9%,73.6%,80%
CC(=O)Oc1ccc(/C=C/C(=O)N[C@@H](Cc2ccccc2)C(O)C(=O)NCc2ccccc2)cc1OC(C)=O (stereo not given in full),110%,90.6%,90.8%,38.8%,76.9%,85.5%,71.3%,115%,44.9,55.5,69.8%,75.9%,113%,77.3%,91.5%,62.5,84.7%,84.8%,104%
COc1cc(OC)cc(C(=O)Nc2cccc(-c3cn(-c4ccc(S(N)(=O)=O)cc4)nn3)c2)c1,92.6%,78.8%,70%,96.3%,94.8%,88.5%,60.8%,116%,105,–,114%,39.4%,113%,72%,47.5%,99.5,90.9%,70.3%,94.4%
O=C1Nc2ccc([N+](=O)[O-])cc2C1=Nc1ccccc1,104%,95.9%,89.3%,69.4%,111%,78.2%,77.2%,116%,103,–,121%,106%,103%,113%,113%,98.6,95.3%,97.9%,103%
COc1cc(NC(=O)c2cccc(C3CCc4c(cc(OC)c(OC)c4OC)O3)c2)cc(OC)c1OC (stereo not given),-1.8% (active),35.3%,13.2%,3.46% (active),56.6%,17.3%,14.8%,112%,18.1,11.8,16.2%,5.15% (active),51.4%,31.6%,32.4%,13.8,7.51% (active),-8.84% (active),16.9%
COc1cc2c(c(OC)c1OC)C(=O)CC(c1cccc(NC(=O)c3cc([N+](=O)[O-])ccc3Cl)c1)O2 (stereo not given),15%,52.3%,24%,29.9%,65.8%,6.5% (active),20.8%,131%,22.8,14.4,30.3%,-11.6% (active),67.2%,57.2%,57.1%,12.5,16%,15.1%,15%
COCOc1ccc2c(=O)c(C)c(C(=O)N[C@@H](Cc3ccccc3)C(O)C(=O)NCCc3ccc(OC)cc3)oc2c1 (stereo not given in full),118%,111%,95.2%,-20.1% (active),116%,114%,101%,136%,105,94.8,100%,107%,116%,122%,113%,122,120%,104%,107%
O=C(NNc1nc2cc(F)ccc2n2c(C(=O)N3CCN(C4CC4)CC3)ccc12)c1ncccn1,57%,22.8%,27%,14.8%,30.2%,12.2%,17.7%,75.9%,13.4,–,25.1%,22.1%,38.4%,29.5%,22.1%,30.4,57.7%,66.5%,16.6%
Cc1cnc(C(=O)NNc2nc3cc(F)ccc3n3c(C(=O)N4CC5CC(C4)N5)ccc23)cn1,53%,23.1%,32.1%,23.3%,41.2%,15.6%,23.1%,88.6%,17,–,48.1%,20.2%,48.7%,38.4%,25.8%,39.9,50.1%,62.9%,67%
NS(=O)(=O)c1ccc(-n2cc(-c3cccc(NC(=O)c4ccc(Cl)c(C(F)(F)F)c4)c3)nn2)cc1,78.3%,46.5%,34.3%,51%,48.7%,23.2%,33.2%,91.1%,28.3,–,46.3%,-60.8% (active),28.6%,44.7%,55.7%,58.6,-4.74% (active),32.1%,78.2%
CN1CCN(c2ccc3c(c2)nc(NNC(=O)c2cnccn2)c2cccn23)CC1,-69% (active),-46.8% (active),0.109% (active),-77.9% (active),-74.5% (active),-85.8% (active),-74% (active),-84.7% (active),13.8,–,5.23% (active),-79.4% (active),-25% (active),-37.6% (active),-51.3% (active),12.4,-19.7% (active),34.1%,-10% (active)
C[C@H]1CN(C(=O)c2ccc3c(NNC(=O)c4ccncn4)nc4cc(F)c(F)cc4n23)CCN1,53.4%,15.7%,24.1%,13.6%,36.8%,8.98% (active),15.2%,50.3%,10.9,–,23.6%,17.2%,50.4%,34.7%,43.7%,33,58.2%,59.6%,3.96% (active)
NS(=O)(=O)c1ccc(-n2cc(-c3cccc(NC(=O)c4cc(Cl)cc(Cl)c4)c3)nn2)cc1,96.7%,88.8%,88%,115%,114%,95.8%,94.2%,135%,56.7,–,92.6%,26.8%,81.2%,73.6%,90.2%,101,48.2%,89.2%,92.7%
